The values that follow come from PubChem BioAssay (NCI).

This is part of a sample that, as a whole, favours compounds with a hit. Of some 83,000 tested, about 20% had one in any assay.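 Compound tested at a single concentration for 48 hours in 96-well plates; a percent growth value below 10 was scored as active.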 Calls of active or inactive are those of the source.

One assay has as its system IGROV1 ovarian. The experiment in a line: NCI-60 one-dose screen, 48 h (100 = growth as untreated, 0 = no growth, -100 = all killed). As to conditions: 10 µM unless noted.
`O=C(NCCCNc1nccc(-n2ccc3cccnc32)n1)c1c(F)cccc1F`: the growth is 97.6% (inactive). Take `COc1ccc(C(=O)c2cc(OC)c3c(c2)OCO3)cc1O`: the growth is 27.9% (inactive). Turning to `Cc1cc(C(C)(C)C)ccc1S`, the growth is 109% (inactive). On the same count and under the same terms, next, `Cn1cnc2c(N3CCN(C(=O)OCc4ccc5c(Cl)cc(Cl)c(O)c5n4)CC3)nc(Cl)nc21`: 66% (inactive); `Fc1ccccc1-c1nc(-c2nc3cc(Cl)c(Cl)cc3[nH]2)c2ccccn12`: 21.9% (inactive); `C1=Cc2ccccc2N(c2nnc(-c3ccccc3)o2)c2ccccc21`: 92.9% (inactive). Take `COc1ccc(/C=C2/C(=O)NC(SCC(=O)N3CCN(c4cc5c(cc4F)c(=O)c(C(=O)O)cn5C4CC4)CC3)=NC2N)cc1OC` (stereo unspecified): the growth was 107% (inactive). In the case of `COc1cc(NCCCCCN)c2ncccc2c1`, the growth is 98% (inactive). `C=C1CCC2C(C)(CO)C(O)CCC2(C)C1C/C=C1/C(=O)OCC1Oc1ccccc1C` (stereo unspecified): the growth is 73.7% (inactive).

On to `O=C(/C=C/c1cc(-c2ccc3c(c2)OCO3)n[nH]1)c1ccc2c(c1)OCO2`, for which the growth was 91.6% (inactive). Regarding `c1cc(C2=N[C@@H]3c4ccccc4C[C@@H]3O2)nc(C2=N[C@@H]3c4ccccc4C[C@@H]3O2)c1`, the growth was 104% (inactive). Regarding `COc1ccccc1CNCCCN1C(=O)c2ccc3c4c(ccc(c24)C1=O)C(=O)N(CCCNCCCCNCCCN)C3=O`, the growth was -2.75% (active). For `NC(=N\N=C/c1ccc(O)cc1)/C(N)=N\N=C/c1ccc(O)cc1`, the growth is 79.4% (inactive). `COc1ccc(-c2c(N)n[nH]c2-c2cc(OC)c3c(c2)OCCO3)cc1`: the growth was 85.9% (inactive). Turning to `C=C1CCC2C(C)(CO)C(O)CCC2(C)C1C/C=C1/C(=O)OCC1O/C=C/c1ccccc1` (stereo unspecified), the growth was 84.1% (inactive). Regarding `CC(C)(C)n1cc(-c2ccnc(NCCNS(=O)(=O)c3ccc(F)cc3)c2)c(-c2cccc(O)c2)n1`, the growth is 68.9% (inactive). On to `COc1ccc2c(c1)OC1=C(C(=O)OC1)C2c1cc(OC)c2c(c1)OCO2` (stereo unspecified), for which the growth is 21.1% (inactive).

`CC12CCC3C4(C)COC(c5ccccc5Cl)OC4CCC3(C)C1CC(C1=CCOC1=O)O2` (stereo unspecified): the growth is 82.9% (inactive). In the case of `O=S(=O)(NCCCNc1nccc(-n2ccc3cccnc32)n1)c1cccc(C(F)(F)F)c1`, the growth was 107% (inactive). With `Cc1ccc(S(=O)(=O)NCCNc2cc(-c3cn(C(C)(C)C)nc3-c3cccc(O)c3)ccn2)cc1`, the growth was 75.2% (inactive).

With `Cc1ccc(S(=O)(=O)NCCCNc2cc(-c3cn(C(C)(C)C)nc3-c3cccc(O)c3)ccn2)cc1`, the growth is 61.7% (inactive). On the same count and under the same terms, next, `C=C1CCC2C(C)(CO)C(O)CCC2(C)C1CC(NCc1ccccc1)C1=CCOC1=O` (stereo unspecified): 102% (inactive); `COc1ccc2c(c1)NC1=C(C(=O)OC1)C2c1cc(OC)c2c(c1)OCO2` (stereo unspecified): 24.4% (inactive); `COc1cc(Nc2ncccc2C(=O)NCc2cn(Cc3cccc(Oc4ccccc4)c3)nn2)cc(OC)c1`: 58.5% (inactive). `CC12CCC3C4(C)COC(c5ccco5)OC4CCC3(C)C1CC(C1=CCOC1=O)O2` (stereo unspecified): the growth was 93.8% (inactive).

On to `C=C1CCC2C3(C)COC(C)(C)OC3CCC2(C)C1C/C=C1/C(=O)OCC1Oc1ccccc1OC` (stereo unspecified), for which the growth was 76.2% (inactive). On the same count and under the same terms, next, `O=C(/C=C/c1ccccc1)c1cccc(O)c1`: 82% (inactive); `CC(C)(C)n1cc(-c2ccnc(NCCCNS(=O)(=O)c3ccc(F)cc3)c2)c(-c2cccc(O)c2)n1`: 51.1% (inactive). As for `COc1cc(C2C3=C(COC3=O)Nc3cc4c(cc32)OCO4)cc2c1OCO2` (stereo unspecified), the growth is 23.6% (inactive). On the same count and under the same terms, the figure for `O=C(NCCNc1nccc(-n2ccc3cccnc32)n1)c1ccc(C(F)(F)F)cc1` is 103% (inactive); for `COc1cc(C2C3=C(COC3=O)Nc3cc4c(cc32)CCC4)cc2c1OCO2` (stereo unspecified) it is 23.2% (inactive); for `COc1ccc(-c2ccc(C)n2-c2ccc(-c3nc4cc(Cl)ccc4s3)cc2)cc1` it is 54.9% (inactive). `O=C(NCc1cn(Cc2cccc(Oc3ccccc3)c2)nn1)c1cccnc1Nc1ccc(F)cc1`: the growth is 79.4% (inactive).

Turning to `CC12CCCC(CC(=O)c3[nH]c4ccccc4c31)C2` (stereo unspecified), the growth was 24.6% (inactive).

A further assay deals with OVCAR-3 ovarian. Described as above. As to conditions: 10 µM unless noted.
In the case of `O=C(NCCCNc1nccc(-n2ccc3cccnc32)n1)c1c(F)cccc1F`, the growth was 109% (inactive). On to `COc1ccc(C(=O)c2cc(OC)c3c(c2)OCO3)cc1O`, for which the growth was -41.7% (active). In the case of `Cc1cc(C(C)(C)C)ccc1S`, the growth was 111% (inactive).

As to `Cn1cnc2c(N3CCN(C(=O)OCc4ccc5c(Cl)cc(Cl)c(O)c5n4)CC3)nc(Cl)nc21`, the growth was 66.8% (inactive). Take `Fc1ccccc1-c1nc(-c2nc3cc(Cl)c(Cl)cc3[nH]2)c2ccccn12`: the growth is 70.5% (inactive). Same read-out and setting: the figure for `C1=Cc2ccccc2N(c2nnc(-c3ccccc3)o2)c2ccccc21` is 107% (inactive); for `COc1cc(C2CC(c3ccc4c(c3)OCO4)=NN2C=O)cc(OC)c1OC` (stereo unspecified) it is -29% (active); for `COc1ccc(/C=C2/C(=O)NC(SCC(=O)N3CCN(c4cc5c(cc4F)c(=O)c(C(=O)O)cn5C4CC4)CC3)=NC2N)cc1OC` (stereo unspecified) it is 107% (inactive). Still for that read-out and setting: the figure for `COc1cc(C2CC(c3ccc4c(c3)OCO4)=NN2C(C)=O)cc(OC)c1OC` (stereo unspecified) is -5.71% (active). As to `C=C1CCC2C(C)(CO)C(O)CCC2(C)C1C/C=C1/C(=O)OCC1Oc1ccccc1C` (stereo unspecified), the growth was 34.3% (inactive).

Turning to `CCCCCCCCCCCCCCCCNC(=O)OC(C)C`, the growth was 19.5% (inactive).

For the compound `O=C(/C=C/c1cc(-c2ccc3c(c2)OCO3)n[nH]1)c1ccc2c(c1)OCO2`, the growth was 90.7% (inactive). Same read-out and setting: the figure for `c1cc(C2=N[C@@H]3c4ccccc4C[C@@H]3O2)nc(C2=N[C@@H]3c4ccccc4C[C@@H]3O2)c1` is 109% (inactive); for `COc1ccccc1CNCCCN1C(=O)c2ccc3c4c(ccc(c24)C1=O)C(=O)N(CCCNCCCCNCCCN)C3=O` it is -96.8% (active); for `NC(=N\N=C/c1ccc(O)cc1)/C(N)=N\N=C/c1ccc(O)cc1` it is 92% (inactive). On the same count and under the same terms, next, `COc1ccc(-c2c(N)n[nH]c2-c2cc(OC)c3c(c2)OCCO3)cc1`: 76.2% (inactive); `C=C1CCC2C(C)(CO)C(O)CCC2(C)C1C/C=C1/C(=O)OCC1O/C=C/c1ccccc1` (stereo unspecified): 75.7% (inactive). On the same count and under the same terms, the figure for `CC(C)(C)n1cc(-c2ccnc(NCCNS(=O)(=O)c3ccc(F)cc3)c2)c(-c2cccc(O)c2)n1` is 70.5% (inactive). As for `COc1ccc2c(c1)OC1=C(C(=O)OC1)C2c1cc(OC)c2c(c1)OCO2` (stereo unspecified), the growth is -51.3% (active). Still for that read-out and setting: next, `CC(C)OC(=O)N1CCOCC1`: 115% (inactive); `CC12CCC3C4(C)COC(c5ccccc5Cl)OC4CCC3(C)C1CC(C1=CCOC1=O)O2` (stereo unspecified): 64.4% (inactive).

As for `CCCOC(=O)n1cccc1`, the growth is 106% (inactive).

For the compound `O=S(=O)(NCCCNc1nccc(-n2ccc3cccnc32)n1)c1cccc(C(F)(F)F)c1`, the growth is 112% (inactive).

Turning to `Cc1ccc(S(=O)(=O)NCCNc2cc(-c3cn(C(C)(C)C)nc3-c3cccc(O)c3)ccn2)cc1`, the growth was 81.7% (inactive). The same measure, in the same setting: next, `Cc1ccc(S(=O)(=O)NCCCNc2cc(-c3cn(C(C)(C)C)nc3-c3cccc(O)c3)ccn2)cc1`: 74.6% (inactive); `C=C1CCC2C(C)(CO)C(O)CCC2(C)C1CC(NCc1ccccc1)C1=CCOC1=O` (stereo unspecified): 105% (inactive). On to `COc1ccc2c(c1)NC1=C(C(=O)OC1)C2c1cc(OC)c2c(c1)OCO2` (stereo unspecified), for which the growth is -44.9% (active). Still for that read-out and setting: next, `COc1cc(Nc2ncccc2C(=O)NCc2cn(Cc3cccc(Oc4ccccc4)c3)nn2)cc(OC)c1`: -2.42% (active); `CC12CCC3C4(C)COC(c5ccco5)OC4CCC3(C)C1CC(C1=CCOC1=O)O2` (stereo unspecified): 105% (inactive). The same measure, in the same setting: the figure for `C=C1CCC2C3(C)COC(C)(C)OC3CCC2(C)C1C/C=C1/C(=O)OCC1Oc1ccccc1OC` (stereo unspecified) is 31.3% (inactive). On to `CC(C)(C)n1cc(-c2ccnc(NCCCNS(=O)(=O)c3ccc(F)cc3)c2)c(-c2cccc(O)c2)n1`, for which the growth was 56.1% (inactive). Regarding `COc1cc(C2C3=C(COC3=O)Nc3cc4c(cc32)OCO4)cc2c1OCO2` (stereo unspecified), the growth is -45.3% (active).

As to `O=C(NCCNc1nccc(-n2ccc3cccnc32)n1)c1ccc(C(F)(F)F)cc1`, the growth was 109% (inactive). The same measure, in the same setting: next, `COc1cc(C2C3=C(COC3=O)Nc3cc4c(cc32)CCC4)cc2c1OCO2` (stereo unspecified): -47.9% (active). Same read-out and setting: the figure for `COc1ccc(-c2ccc(C)n2-c2ccc(-c3nc4cc(Cl)ccc4s3)cc2)cc1` is 109% (inactive); for `O=C(NCc1cn(Cc2cccc(Oc3ccccc3)c2)nn1)c1cccnc1Nc1ccc(F)cc1` it is 35.9% (inactive). Take `CC12CCCC(CC(=O)c3[nH]c4ccccc4c31)C2` (stereo unspecified): the growth was -26.1% (active).
